# Compound activity from PubChem.
# This is a sample that favours compounds with a hit; in the whole collection about 1.5% have one here.
# uPA generation = blocks generation of uPA at the cell surface | cell surface uPA generation assay, qHTS | Potency, µM (highest dose often 38.3 µM), actives largely listed as inhibitors | hit rate 0.31% among 330,000; active means well fitted inhibition curve with a large enough effect; inconclusive means small, poorly fitted or top-dose-only effect; inactive means no such curve, though single readings can be large or run the other way; tested in mouse RAW 264.7 cells; further: nearly all actives have a fitted effect of over 55% in size
# a7 integrin act = activates integrin-mediated alleviation for muscular dystrophy | alpha7betagal myoblasts, beta-gal FDG fluorescence, 48 h | Potency, µM (titrated, usually from 38.3 µM), actives largely listed as activators | hit rate 0.064% among 350,000 | AID 624291; further: nearly all actives have a fitted effect of over 60% in size
#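 alpha7betagal+/- myoblasts (passage 13, 250/well) treated 48 h at 37C with compounds at 1:260 dilution of DMSO stock. Lysed, then beta-galactosidase activity read as FDG fluorescence (ex 480/em 540) after 30 min, with pre-read for autofluorescence.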
# Nrf2 activator = activators of Nrf2 (ARE) signaling; AREc32 ARE-luciferase reporter (MCF7-derived line), luminescence, 24 h; hit rate 0.31% among 410,000; Potency, µM (series often up to 46.1 µM), hits mostly activators; further: nearly all actives have a fitted effect of over 65% in size
#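 ARE activation measured as luciferase luminescence (Steady-Glo, 30 min RT) in AREc32_Fluc cells after 24 hr compound exposure at 37 deg C, 5% CO2; cells seeded overnight at 1000/well in OPTI-MEM, 5% FBS.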
# IL-2 act = activates IL-2 in a cell-based reporter assay. IL-2 activation reporter assay, cell-based qHTS; stimulated with anti-CD3/CD4/CD28 beads; in transgenic mouse T cells. activation, % (series mostly up to about 46 µM). hit rate 0.065% among 360,000. AID 652025; in the data active means activation above about 50%; inconclusive means mostly about 30% to 49%
#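 Using fluorescent plate cytometry, EGFP and DsRed are detected in transgenic mouse T cells stimulated 18 h at 37 degrees C with antibody-coated beads after 60 min compound pretreatment.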
# 12-LOX inh = ALOX12 (human) lipoxygenase inhibition. P18054. purified 12hLO, xylenol orange hydroperoxide absorbance. Potency, µM (top dose mostly 108 µM), hits mostly inhibitors. hit rate 1.1% among 580,000. AID 1671190
# Target sequence (P18054 whole entry, looked up): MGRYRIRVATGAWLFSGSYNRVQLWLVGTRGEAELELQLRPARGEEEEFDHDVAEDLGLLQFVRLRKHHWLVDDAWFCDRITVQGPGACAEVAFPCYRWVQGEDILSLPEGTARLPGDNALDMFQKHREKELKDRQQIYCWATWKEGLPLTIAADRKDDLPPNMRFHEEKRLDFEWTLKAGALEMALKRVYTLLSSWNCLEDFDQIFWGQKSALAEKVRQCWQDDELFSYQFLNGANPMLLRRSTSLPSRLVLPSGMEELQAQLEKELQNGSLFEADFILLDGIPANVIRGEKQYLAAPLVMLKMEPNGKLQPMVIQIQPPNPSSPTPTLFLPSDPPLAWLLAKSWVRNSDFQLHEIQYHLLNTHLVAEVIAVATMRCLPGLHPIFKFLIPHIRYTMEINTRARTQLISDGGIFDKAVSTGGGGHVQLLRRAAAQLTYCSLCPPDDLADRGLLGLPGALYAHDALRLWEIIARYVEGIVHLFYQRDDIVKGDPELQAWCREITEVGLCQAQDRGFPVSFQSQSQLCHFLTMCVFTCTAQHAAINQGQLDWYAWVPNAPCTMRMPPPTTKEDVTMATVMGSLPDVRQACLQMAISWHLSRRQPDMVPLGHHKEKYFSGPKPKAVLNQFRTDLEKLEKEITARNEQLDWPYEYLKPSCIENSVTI
#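 Purified human 12hLO at 150 nM in 25 mM Hepes, 0.01% Triton X-100, pH 7.0, preincubated 15 min at room temperature with compound. Reaction started with 40 uM arachidonic acid, 30 min at room temperature. Hydroperoxide measured by Fe-xylenol orange, 573/405 nm absorbance ratio.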
# Numbers stand for hits; 0 = inactive; ? = inconclusive; - = no result given; ! = repeats disagree; [ ] = another dose, or the depositor's remark. Unless noted, the call rests on the fitted dose curve; in most records, active means well fitted curve in the direction sought with a large enough effect; inconclusive means small, poorly fitted or top-dose-only effect, or another doubt; inactive means no such curve, though single readings can be large; an effect the other way counts as inactive or inconclusive.
SMILES,uPA generation,a7 integrin act,Nrf2 activator,IL-2 act,12-LOX inh
O=C(N/N=C/c1ccc([N+](=O)[O-])o1)c1ccc2c(c1)OCO2,4.5µM,0,0,0,0
O=C(CCC[C@H]1NC[C@@H]2C[C@H]1CN(Cc1ccccc1)C2)Nc1cccc(F)c1,-,-,-,-,0
O=C(N/N=C/C(Br)=C/c1ccccc1)c1cccs1,0,0,10µM,0,0
CCc1ccc2c(c1)C(NC(C)=O)C(=O)N2CCN1CCOCC1 (configuration not stated),0,0,0,0,44.7µM
c1ccc(-c2noc(-c3cccnc3)n2)cc1,0,0,3.2µM,0,0
CCOCCCNC(=O)c1ccc(-n2c(-c3ccccc3)cc3c2CCC(C)C3)cc1 (configuration not stated),-,-,?,-,0
CC(=O)Nc1ccc(S(=O)(=O)N2CCN(C(=O)C3COc4ccccc4O3)CC2)cc1 (configuration not stated),0,0,0,0,0
CCOC(=O)COc1cccc2c(=O)n(CC(=O)NCc3ccc4c(c3)OCO4)ccc12,1µM,0,0,0,0
CCCCCCCCCCSCCC(=O)O,-,-,-,-,39.8µM
COc1cc(OC)cc(C(=O)N2CCC3(CC2)NC(=O)N(Cc2ccccc2)C3=O)c1,-,-,-,-,0
CCC(Sc1ccc(Cl)cc1)C(=O)Nc1nnc(-c2cccc([N+](=O)[O-])c2)s1 (configuration not stated),0,0,13µM,0,0
COc1ccc(NC(=O)c2cccs2)cc1,0,0,0,0,0
Cc1ccsc1[C@@H]1CCN(C(=O)c2ccccc2-c2ncc[nH]2)C[C@H]1O,-,-,-,-,0
Cn1nc(C(=O)NCc2nnc3ccc(-c4ccccc4)nn23)c2ccccc21,-,-,-,-,0
Cc1ccc(NC(=O)COc2ccccc2CNC(C)(C)CC(C)(C)C)cc1,0,14µM,0,0,0
O=C(c1ccoc1)N1CCC2(CCN(Cc3ccccn3)CC2)C(CO)C1 (configuration not stated),-,-,-,-,0
COC(=O)Cc1ccc(NC(=S)Nc2ccccn2)cc1,0,0,0,0,40µM
O=C1Nc2ccccc2CC12CCN2Cc1ccccc1C(F)(F)F (configuration not stated),-,-,-,-,0
C1=C(c2ccccc2)Nc2ncnn2C1c1ccccc1 (configuration not stated),0,0,7.1µM,0,0
Cc1c(-c2ccc(Br)cc2)nc2ccccn12,0,0,3.98µM,0,0
Cc1ccc(C(NC(=O)C(C)C)c2cc([N+](=O)[O-])c3cccnc3c2O)cc1 (configuration not stated),0,0,0,0,15.8µM
O=C(Nc1cc(Cl)ccc1Cl)c1ccco1,0,0,13µM,0,0
Oc1ccc(Nc2nc(-c3ccccc3O)nc3ccccc23)cc1,0,0,0,0,28µM!
O=C(CN1CCCCCC1)N1CCC(N2C(=O)C3(CCCC3)C2c2ccccc2)CC1 (configuration not stated),-,-,-,-,0
O=c1cc(CO)oc(CN2CCN(c3ccccc3)CC2)c1O,0,0,0,0,?
SMILES,uPA generation,a7 integrin act,Nrf2 activator,IL-2 act,12-LOX inh
O=C(N/N=C1/CCc2ccccc21)C1CC1,0,0,0,0,0
COc1c(-c2ccc(O)c(O)c2)oc2cc(O)cc(O)c2c1=O,?,0,?,0,7.1µM
CN(CCOC(=O)c1ccccc1F)C(C)(C)C,-,-,-,-,0
Cc1cc(C)cc(NC(=O)c2nn(Cc3ccccc3)c(=O)c3ccccc23)c1,-,-,-,-,0
COC(=O)[C@@]1(Cc2ccccc2)[C@@H]2C(=CC(=O)[C@H]2CC(=O)C(=O)N(C)C)CN1C(=O)c1ccccc1,2.82µM,0,0,0,-
CCn1cc(CN2CCc3nc(N4CCN(C)CC4)[nH]c(=O)c3CC2)c2ccccc21,-,-,-,-,0
COc1ccc(OC)c2sc(N(CCCN(C)C)C(=O)CCS(=O)(=O)c3ccccc3)nc12,?,0,0,0,0
CCC1=C[C@@H]2CN(C1)Cc1c([nH]c3ccccc13)[C@@](C(=O)OC)(c1cc3c(cc1OC)N(C)[C@@H]1[C@@](O)(C(=O)OC)[C@H](OC(C)=O)[C@]4(CC)C=CCN5CC[C@]31[C@@H]54)C2,-,-,-,-,4.3µM
Cn1c(Cl)c(C=O)c2ccccc21,-,-,-,-,0
CC(NC(=O)c1ccc2cc[nH]c2c1)c1ccccc1Br (configuration not stated),-,-,-,-,0
O=C(Cc1ccccc1F)Nc1ccc2c(N3CCCCC3)ncnc2c1,-,-,-,-,0
CC(C)(Cc1ccc(O)cc1)NC(=O)CC(=O)N/N=C/c1ccc(Cl)cc1,?,0,0,0,8.9µM
CCC1CCCCN1C(=O)c1ccc([N+](=O)[O-])o1 (configuration not stated),0,0,20µM,0,0
CC(=O)Nc1ccc(/C(N=Nc2ccccc2)=N/N=C(N)N)cc1,0,0,0,0,39.8µM
C=CC(=O)NN(C)c1ncc(C(F)(F)F)cc1Cl,3.5µM,0,0,0,0
C/C(=N\NC(=S)Nc1ccc(C)c(C)c1)c1ccc(N2CCOCC2)cc1,0,0,0,0,35µM
O=C1S/C(=C/c2ccc(N3CCOCC3)o2)C(=O)N1Cc1ccc(F)cc1,0,0,0,0,10µM
COCCn1nc(C(=O)NCC(c2ccccc2Cl)N2CCCC2)ccc1=O (configuration not stated),-,-,-,-,0
COc1cc(OC)cc(C(=O)N2CCC3(CC2)NC(=O)N(c2cccc(Cl)c2)N3)c1,-,-,-,-,1.3µM
Cc1cccc(-c2noc(-c3ccc(I)cc3)n2)c1,-,-,-,-,0
CCc1ccc(S(=O)(=O)Nc2ccc3nc(N4CCN(CCC#N)CC4)cc(C(=O)O)c3c2)cc1,-,-,-,-,11µM
CCCOc1ccc(-c2nc(C#N)c(NCCCN(C)C)o2)cc1,-,-,-,-,0
Cc1ccc(C(=O)N2CCC(c3nn(-c4ccc(F)cc4)c(=O)[nH]3)CC2)cc1,-,-,-,-,0
O=C1ON=C(c2ccc(Cl)cc2)/C1=C/c1ccc(O)cc1,0,0,0,0,32µM
Cc1ccc(Sc2oc(/C=C(/C#N)c3nc4ccccc4[nH]3)cc2Br)cc1,-,-,-,-,0
SMILES,uPA generation,a7 integrin act,Nrf2 activator,IL-2 act,12-LOX inh
O=C(c1cn(Cc2ccccc2)nc1-c1ccccc1)N1CCN(c2ccccn2)CC1,4.5µM,0,0,0,0
CCOc1ccc(C(C)=O)cc1COC(=O)c1cc(Cl)c(OC)c(OC)c1,-,-,-,-,0
C/C(=N\NC(=S)NCc1ccccc1)c1ccc(Br)cc1,0,?,0,0,?
C=C1C(=O)O[C@@H]2[C@H]1[C@@H](OC(=O)/C(C)=C/C)C/C(C)=C\C(=O)/C=C(\C)[C@@H]2O,?,0,?,0,0
CCCn1c(NC(=O)c2ccc([N+](=O)[O-])o2)nc2ccccc21,0,0,12.6µM,0,0
C#CCOCCOCCOCCNc1nc(N2CCN(C(=O)[C@H](CC(N)=O)n3cc(C(N)[C@@H](C)CC)nn3)CC2)nc(N2CCN(C(=O)[C@H](CCCCN)n3cc([C@@H](N)CC(N)=O)nn3)CC2)n1 (some centres not stated),0,0,0,0,0
CCCNC(=O)C1COC2(CCN(C(=O)CC(C)C)CC2)N1C(=O)c1cccc(OC)c1 (configuration not stated),-,-,-,-,0
